Source: PubChem BioAssay (Broad Institute)
This excerpt belongs to a sample that is enriched for hits.
BL2 CD40 inh: CD40 pathway inhibition in BL2 cells. BL2 NF-kB luciferase reporter, CD40L-induced, 4 h. inhibition, % at 10 µM. 83,000 compounds, 0.94% hits. AID 1053188;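 active = mean inhibition of at least 50% with a set share of replicates also reaching that level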
Large screens that a line does not name were inactive; ! = a repeat was not active; [ ] = remark or other dose.

CC(C)NC(=O)N1[C@@H]2c3ccc(-c4cccc(C(=O)N(C)C)c4)c(=O)n3C[C@H]1[C@H](CO)[C@H]2C(=O)O	none
O=C(Cc1ccccn1)N1CCCCN2[C@@H](CO)[C@H](c3ccc(-c4ccccc4F)cc3)[C@@H]2C1	none
N#Cc1ccc(-c2ccc([C@H]3[C@@H](CO)N4CCCCN(C(=O)Cc5ccccc5)C[C@H]34)cc2)cc1	none
C[C@H](CO)N1C[C@H](C)[C@H](CN(C)C(=O)Oc2cccc3ccccc23)OCc2cn(nn2)CCCC1=O	none
CCNC(=O)[C@H]1O[C@@H](n2cnc3c(N)ncnc32)[C@H](O)[C@@H]1O	none
O=C(Nc1cccc(Cl)c1)OC1CN2CCC1CC2 (centres undefined)	none
CCOC(=O)c1ncn2c1C1CCCN1C(=O)c1cc(OC)ccc1-2 (centres undefined)	none
CCCCC1C(=O)NC(=S)N(C)C1=O (centres undefined)	BL2 CD40 inh 33
O=C1CNC[C@H]2[C@H](c3ccc(Br)cc3)[C@@H](CO)N12	none
COc1cc2cc(C(=O)N3CC(COS(C)(=O)=O)c4ccc(O)cc43)[nH]c2c(OC)c1OC (centres undefined)	BL2 CD40 inh 91
COc1ccccc1CN1[C@H](CO)[C@H](c2ccccc2)C12CN(C(=O)Cc1ccccc1)C2	none
O=[N+]([O-])c1ccc(N2CC2)c([N+](=O)[O-])c1	none
N#Cc1c(Br)n(C2OC(CO)C(O)C2O)c2ncnc(N)c12 (centres undefined)	BL2 CD40 inh 83
CCCNC(=O)[C@@H]1[C@@H](CO)[C@@H]2Cn3c(cccc3=O)[C@@H]2N1C	none
COc1cccc(-c2ccc([C@@H]3[C@@H](CO)N4CCCCN(C(=O)Cc5ccncc5)C[C@H]34)cc2)c1	none
O=C(Cc1ccncc1)N1CCCCN2[C@H](CO)[C@@H](c3ccc(C#Cc4ccccc4F)cc3)[C@@H]2C1	none
CC(C)NC(=O)N1C[C@@H]2C(c3ccccc3)[C@H](C1)N2CC1CC1 (some centres undefined)	none
C[C@@H]1CN([C@@H](C)CO)C(=O)c2c(c3ccccc3n2C)-c2ccccc2CO[C@@H]1CN(C)C(=O)Oc1ccccc1	none
CC12CCC3C(CCC4C(=O)C(=O)CCC43C)C1CCC2=O (centres undefined)	none
O=C(O)[C@H]1[C@H](CO)[C@H]2Cn3c(ccc(-c4ccccc4)c3=O)[C@@H]1N2C(=O)C1CCCCC1	none
C[C@H]1CN([C@@H](C)CO)C(=O)CCCn2cc(nn2)CO[C@@H]1CN(C)C(=O)Oc1ccc2ccccc2c1	none
O=C1NC2C(O)C(O)C(O)C(O)C2c2cc3c(c(O)c21)OCO3 (centres undefined)	BL2 CD40 inh 97.1
CC1CC(C)CC(C)C(O)C(C#N)=CC=CCC(C2CCCC2C(=O)O)OC(=O)CC(O)C(C)C1 (centres undefined)	BL2 CD40 inh 94.1
O=C(O)[C@@H]1[C@@H](CO)[C@@H]2Cn3c(ccc(-c4cccnc4)c3=O)[C@H]1N2C(=O)Nc1cc(F)ccc1F	none
O=C(Cc1ccccn1)N1CCCCN2[C@H](CO)[C@@H](c3ccc(Br)cc3)[C@@H]2C1	none
CN1[C@@H]2CN(S(C)(=O)=O)C[C@H]1C2c1ccc(Br)cc1 (some centres undefined)	BL2 CD40 inh 27.8!
Cc1ccc(OC(=O)N(C)C[C@H]2OCc3ccccc3-c3c(n(C)c4ccccc34)C(=O)N([C@H](C)CO)C[C@H]2C)cc1	none
CC(=O)OCC12CC(OC(=O)CC(C)C)C(C)=CC1OC1C(O)C(OC(C)=O)C2(C)C12CO2 (centres undefined)	BL2 CD40 inh 65.0
CC(=O)N1C[C@@H]2C(c3ccccc3)[C@H](C1)N2CC1CC1 (some centres undefined)	none
N#CC(C#N)=NNc1cccc(Cl)c1	BL2 CD40 inh 75.2[25 µM]
CCN(CC)C(=O)c1ccc(NC(=O)c2cccc(S(=O)(=O)N3CCN(Cc4ccccc4)CC3)c2)cc1	none
O=C(Cc1cccnc1)N1CCCCN2[C@H](CO)[C@@H](c3ccc(C#CC4CCCC4)cc3)[C@@H]2C1	none
Cc1ccc(OC(=O)N(C)C[C@H]2OCc3ccccc3-c3c(n(C)c4ccccc34)C(=O)N([C@@H](C)CO)C[C@@H]2C)cc1	none
CN1[C@@H]2CN(CC(F)(F)F)C[C@H]1C2c1ccc(Br)cc1 (some centres undefined)	none
C#CCN1C(C)=C(C(=O)CCO)C(c2cccc(-n3oo3)c2)C(C(=O)OC)=C1C (centres undefined)	none
O=[N+]([O-])c1ccc(N2CCOCC2)c2c1no[n+]2[O-]	BL2 CD40 inh 86
CCCNC(=O)N1[C@@H]2c3ccc(-c4ccccc4OC)c(=O)n3C[C@H]1[C@H](CO)[C@H]2C(=O)OC	none
C[C@H]1CN([C@@H](C)CO)C(=O)CCCn2cc(nn2)CO[C@H]1CN(C)C(=O)Oc1ccc2ccccc2c1	none
COc1ccc2[nH]c(C)c(CCNCc3cn(C)c4ccccc34)c2c1	none
C[C@]12CC[C@@H](O)C[C@@H]1CC[C@@H]1[C@@H]2CC[C@]2(C)C(=O)CC[C@@H]12	none
C[C@]12CC[C@H](O)C[C@@H]1CC[C@H]1[C@H]3CCC(=O)[C@@]3(C)CC[C@@H]12	none
CC(=O)OC1CC2(O)C3CCC4CC(O)CCC4(C)C3CCC2(C)C1C1=CC(=O)OC1 (centres undefined)	BL2 CD40 inh 75
CN1C[C@@H]2N[C@H](C1)C2c1ccc(Br)cc1 (some centres undefined)	none
CC(C)(C)n1cc(C(=O)c2ccc3ccccc3c2O)cn1	BL2 CD40 inh 54
C/C=C/c1ccc(C2[C@@H]3CN(Cc4cocn4)C[C@H]2N3)cc1 (some centres undefined)	none
Clc1ccc(CSC(Cn2ccnc2)c2ccc(Cl)cc2Cl)cc1 (centres undefined)	BL2 CD40 inh 49
CC(C)NC(=O)N1C[C@@H]2C(c3ccccc3)[C@H](C1)N2C (some centres undefined)	none
CN1C2CN(CC(F)(F)F)CC1C2c1ccc(Br)cc1 (centres undefined)	none
CS(=O)(=O)N1C[C@@H]2N[C@H](C1)C2c1ccc(Br)cc1 (some centres undefined)	none
C[C@]12CC[C@H]3[C@@H](CCC4=CC(=O)CC[C@@]43C)[C@@H]1CC[C@H]2O	none
O=[N+]([O-])c1ccc(N2CCCCC2)c2ncccc12	none
Oc1ccc2c3c1OC1c4[nH]c5ccccc5c4CC4(O)C(C2)N(CC2CC2)CCC314 (centres undefined)	none
CC12CCC3C(CCC4(O)CC(O)CCC34C=O)C1(O)CCC2C1=CC(=O)OC1 (centres undefined)	BL2 CD40 inh 75.0
C=CCN1[C@@H]2CN(C(C)=O)C[C@H]1C2c1ccc(Br)cc1 (some centres undefined)	none
COc1cccc(-c2ccc([C@H]3[C@@H](CO)N4CCCCN(C(=O)Cc5ccncc5)C[C@H]34)cc2)c1	none
CC(C)NC(=O)N1C[C@@H]2C(c3ccc(Br)cc3)[C@H](C1)N2C (some centres undefined)	none
C[C@H](CO)N1C[C@H](C)[C@@H](CN(C)C(=O)Oc2ccccc2)OCc2ccccc2-c2c(n(C)c3ccccc23)C1=O	none
O=C1CNC[C@H]2[C@@H](c3ccc(Br)cc3)[C@@H](CO)N12	none
CCN(CC)C(=O)c1ccc(NC(=O)c2ccc(N3CCCC3=O)cc2)cc1	none
O=C(O)[C@@H]1[C@@H](CO)[C@@H]2Cn3c(ccc(-c4ccc(F)cc4)c3=O)[C@H]1N2CC1CCCCC1	none
